Data taken from the supplement of paper PMC11732987, “Enantioselective OTUD7B fragment discovery through chemoproteomics screening and high-throughput optimisation” (Communications Chemistry, 2025).

Assays:
Experiment in all cases: log2 ratio of Biotin-Ahx-Ub-VS probe labelling (fragment/DMSO); higher = less target engagement (more negative = stronger competition), active = hit call of the paper (q ≤ 0.05, log2 ratio ≤ -1)
Details in all cases: compound concentration: 200 uM; treatment time: 3 h
[1] = molecular target: USP9X (UniProt Q93008)
In short: (§1)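 Labelled DUBs from HEK293T lysate were NeutrAvidin-enriched, digested with LysC and trypsin, and run by diaPASEF LC-MS/MS. Before that, each 495 µg sample in Tris/CHAPS/IGEPAL buffer with protease inhibitors was treated in triplicate with fragment at 200 µM or vehicle for 3 h, then with Biotin-Ahx-Ub-VS at 0.5 µM final for 1 h. Values are average log2 ratios of fragment over vehicle by unpaired t-test, based on global-median-normalised Spectronaut label-free quantities from proteins with ≥2 unique peptides.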

[2] = molecular target: UniProt O00487
In short: as §1

[3] = molecular target: UniProt O00507
In short: as §1

[4] = molecular target: UniProt P51784
In short: as §1

[5] = molecular target: T1, UniProt Q5T2D3
T1 sequence (whole entry): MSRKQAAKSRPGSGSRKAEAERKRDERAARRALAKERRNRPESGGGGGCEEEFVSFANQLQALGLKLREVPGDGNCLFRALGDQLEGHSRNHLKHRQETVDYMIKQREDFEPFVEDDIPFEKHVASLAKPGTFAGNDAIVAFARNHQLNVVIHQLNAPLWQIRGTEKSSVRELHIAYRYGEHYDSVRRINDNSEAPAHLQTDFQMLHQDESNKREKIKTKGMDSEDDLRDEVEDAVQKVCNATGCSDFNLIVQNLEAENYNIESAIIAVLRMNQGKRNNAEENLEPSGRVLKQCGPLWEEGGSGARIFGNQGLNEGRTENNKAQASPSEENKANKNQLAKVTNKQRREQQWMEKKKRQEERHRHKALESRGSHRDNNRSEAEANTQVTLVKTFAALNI
In short: as §1

[6] = molecular target: T2, UniProt Q8TE49
T2 sequence (whole entry): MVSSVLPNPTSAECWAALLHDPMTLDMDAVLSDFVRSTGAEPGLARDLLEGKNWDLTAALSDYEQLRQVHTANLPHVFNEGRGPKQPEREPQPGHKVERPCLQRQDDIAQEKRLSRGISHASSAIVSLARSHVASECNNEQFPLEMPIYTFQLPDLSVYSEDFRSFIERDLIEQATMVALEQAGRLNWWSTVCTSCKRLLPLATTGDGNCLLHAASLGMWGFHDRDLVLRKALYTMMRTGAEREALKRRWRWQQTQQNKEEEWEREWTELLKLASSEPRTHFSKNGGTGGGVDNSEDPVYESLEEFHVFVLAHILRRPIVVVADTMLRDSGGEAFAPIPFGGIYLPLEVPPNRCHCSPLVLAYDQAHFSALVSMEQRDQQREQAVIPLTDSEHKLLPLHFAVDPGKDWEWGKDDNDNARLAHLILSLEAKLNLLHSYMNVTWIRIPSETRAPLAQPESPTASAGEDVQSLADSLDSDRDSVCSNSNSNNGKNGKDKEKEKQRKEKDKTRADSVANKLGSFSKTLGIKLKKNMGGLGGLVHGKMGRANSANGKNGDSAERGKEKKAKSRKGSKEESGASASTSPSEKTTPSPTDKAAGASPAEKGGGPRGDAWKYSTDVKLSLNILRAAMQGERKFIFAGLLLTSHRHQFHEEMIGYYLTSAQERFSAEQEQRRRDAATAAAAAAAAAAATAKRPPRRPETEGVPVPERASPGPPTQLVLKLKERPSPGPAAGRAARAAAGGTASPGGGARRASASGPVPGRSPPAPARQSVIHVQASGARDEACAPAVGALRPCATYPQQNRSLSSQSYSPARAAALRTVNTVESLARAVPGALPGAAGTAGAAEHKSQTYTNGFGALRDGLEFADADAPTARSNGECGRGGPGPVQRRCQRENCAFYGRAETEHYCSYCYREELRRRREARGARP
In short: as §1

[7] = molecular target: T3, UniProt Q9P2H5
T3 sequence (whole entry): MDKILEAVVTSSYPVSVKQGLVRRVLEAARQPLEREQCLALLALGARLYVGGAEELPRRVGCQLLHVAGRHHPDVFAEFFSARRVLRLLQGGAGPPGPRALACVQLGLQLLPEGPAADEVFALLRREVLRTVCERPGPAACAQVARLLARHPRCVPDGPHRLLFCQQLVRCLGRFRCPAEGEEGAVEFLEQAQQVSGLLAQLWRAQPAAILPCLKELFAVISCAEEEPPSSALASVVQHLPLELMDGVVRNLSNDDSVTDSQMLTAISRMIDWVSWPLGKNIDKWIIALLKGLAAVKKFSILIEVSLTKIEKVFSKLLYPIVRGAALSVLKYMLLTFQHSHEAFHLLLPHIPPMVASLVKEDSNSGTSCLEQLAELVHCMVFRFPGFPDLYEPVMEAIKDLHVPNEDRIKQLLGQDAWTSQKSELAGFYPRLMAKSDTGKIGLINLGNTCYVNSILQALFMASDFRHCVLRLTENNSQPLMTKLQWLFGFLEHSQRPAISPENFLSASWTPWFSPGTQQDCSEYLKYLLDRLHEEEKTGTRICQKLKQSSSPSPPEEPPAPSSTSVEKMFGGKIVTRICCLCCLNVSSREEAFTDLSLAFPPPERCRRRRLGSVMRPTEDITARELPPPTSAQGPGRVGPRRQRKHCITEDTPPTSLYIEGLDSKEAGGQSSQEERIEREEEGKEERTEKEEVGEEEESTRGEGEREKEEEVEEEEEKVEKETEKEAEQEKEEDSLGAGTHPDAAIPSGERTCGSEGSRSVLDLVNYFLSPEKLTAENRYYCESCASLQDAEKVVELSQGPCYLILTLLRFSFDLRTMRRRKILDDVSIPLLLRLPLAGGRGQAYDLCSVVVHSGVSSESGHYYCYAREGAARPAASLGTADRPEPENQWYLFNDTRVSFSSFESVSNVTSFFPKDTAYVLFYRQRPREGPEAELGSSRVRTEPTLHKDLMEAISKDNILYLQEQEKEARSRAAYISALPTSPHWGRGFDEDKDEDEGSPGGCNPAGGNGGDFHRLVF
In short: as §1

[8] = molecular target: T4, UniProt Q9UGI0
T4 sequence (whole entry): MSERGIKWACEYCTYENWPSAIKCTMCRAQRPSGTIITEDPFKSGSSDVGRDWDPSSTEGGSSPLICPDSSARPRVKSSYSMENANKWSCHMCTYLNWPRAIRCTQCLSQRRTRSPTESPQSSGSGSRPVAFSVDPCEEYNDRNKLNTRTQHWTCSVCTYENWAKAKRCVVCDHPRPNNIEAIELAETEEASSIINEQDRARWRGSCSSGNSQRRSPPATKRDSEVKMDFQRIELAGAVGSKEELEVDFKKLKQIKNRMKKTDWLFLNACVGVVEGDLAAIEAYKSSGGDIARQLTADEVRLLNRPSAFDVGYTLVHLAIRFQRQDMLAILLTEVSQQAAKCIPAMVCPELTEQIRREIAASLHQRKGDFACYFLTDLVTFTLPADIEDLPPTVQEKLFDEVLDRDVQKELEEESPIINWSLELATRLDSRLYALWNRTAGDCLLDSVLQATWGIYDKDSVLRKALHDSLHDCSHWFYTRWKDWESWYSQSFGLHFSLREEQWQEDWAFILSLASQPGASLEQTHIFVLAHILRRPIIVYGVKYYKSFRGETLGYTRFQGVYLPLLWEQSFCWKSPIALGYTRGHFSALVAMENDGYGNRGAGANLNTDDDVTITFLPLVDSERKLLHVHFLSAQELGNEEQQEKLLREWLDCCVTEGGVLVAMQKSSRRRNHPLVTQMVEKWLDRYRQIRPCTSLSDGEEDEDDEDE
In short: as §1

[9] = molecular target: T5, YOD1 (UniProt Q5VVQ6)
T5 sequence (whole entry): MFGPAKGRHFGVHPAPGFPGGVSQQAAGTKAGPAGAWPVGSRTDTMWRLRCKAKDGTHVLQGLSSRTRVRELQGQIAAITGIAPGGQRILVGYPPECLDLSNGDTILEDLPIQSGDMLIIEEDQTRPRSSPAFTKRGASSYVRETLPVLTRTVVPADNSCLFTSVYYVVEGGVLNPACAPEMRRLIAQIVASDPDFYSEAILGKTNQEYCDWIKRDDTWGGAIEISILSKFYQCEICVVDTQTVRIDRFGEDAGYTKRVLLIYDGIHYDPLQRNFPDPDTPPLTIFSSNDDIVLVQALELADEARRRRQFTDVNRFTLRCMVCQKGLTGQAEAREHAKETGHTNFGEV
In short: as §1

Measured: log2 ratio of Biotin-Ahx-Ub-VS probe labelling

Sequence of UniProt O00487 (O00487 whole entry): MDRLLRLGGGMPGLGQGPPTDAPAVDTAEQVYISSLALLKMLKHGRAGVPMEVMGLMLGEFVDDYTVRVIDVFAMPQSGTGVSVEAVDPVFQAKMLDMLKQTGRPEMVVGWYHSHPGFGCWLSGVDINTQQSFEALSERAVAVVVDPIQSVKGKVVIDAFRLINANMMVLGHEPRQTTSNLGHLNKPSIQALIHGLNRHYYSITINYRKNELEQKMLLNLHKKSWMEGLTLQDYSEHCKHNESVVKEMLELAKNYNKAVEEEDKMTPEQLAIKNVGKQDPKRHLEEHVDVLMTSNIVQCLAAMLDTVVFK
Sequence of USP9X (Q93008 whole entry, the tested form may be a part): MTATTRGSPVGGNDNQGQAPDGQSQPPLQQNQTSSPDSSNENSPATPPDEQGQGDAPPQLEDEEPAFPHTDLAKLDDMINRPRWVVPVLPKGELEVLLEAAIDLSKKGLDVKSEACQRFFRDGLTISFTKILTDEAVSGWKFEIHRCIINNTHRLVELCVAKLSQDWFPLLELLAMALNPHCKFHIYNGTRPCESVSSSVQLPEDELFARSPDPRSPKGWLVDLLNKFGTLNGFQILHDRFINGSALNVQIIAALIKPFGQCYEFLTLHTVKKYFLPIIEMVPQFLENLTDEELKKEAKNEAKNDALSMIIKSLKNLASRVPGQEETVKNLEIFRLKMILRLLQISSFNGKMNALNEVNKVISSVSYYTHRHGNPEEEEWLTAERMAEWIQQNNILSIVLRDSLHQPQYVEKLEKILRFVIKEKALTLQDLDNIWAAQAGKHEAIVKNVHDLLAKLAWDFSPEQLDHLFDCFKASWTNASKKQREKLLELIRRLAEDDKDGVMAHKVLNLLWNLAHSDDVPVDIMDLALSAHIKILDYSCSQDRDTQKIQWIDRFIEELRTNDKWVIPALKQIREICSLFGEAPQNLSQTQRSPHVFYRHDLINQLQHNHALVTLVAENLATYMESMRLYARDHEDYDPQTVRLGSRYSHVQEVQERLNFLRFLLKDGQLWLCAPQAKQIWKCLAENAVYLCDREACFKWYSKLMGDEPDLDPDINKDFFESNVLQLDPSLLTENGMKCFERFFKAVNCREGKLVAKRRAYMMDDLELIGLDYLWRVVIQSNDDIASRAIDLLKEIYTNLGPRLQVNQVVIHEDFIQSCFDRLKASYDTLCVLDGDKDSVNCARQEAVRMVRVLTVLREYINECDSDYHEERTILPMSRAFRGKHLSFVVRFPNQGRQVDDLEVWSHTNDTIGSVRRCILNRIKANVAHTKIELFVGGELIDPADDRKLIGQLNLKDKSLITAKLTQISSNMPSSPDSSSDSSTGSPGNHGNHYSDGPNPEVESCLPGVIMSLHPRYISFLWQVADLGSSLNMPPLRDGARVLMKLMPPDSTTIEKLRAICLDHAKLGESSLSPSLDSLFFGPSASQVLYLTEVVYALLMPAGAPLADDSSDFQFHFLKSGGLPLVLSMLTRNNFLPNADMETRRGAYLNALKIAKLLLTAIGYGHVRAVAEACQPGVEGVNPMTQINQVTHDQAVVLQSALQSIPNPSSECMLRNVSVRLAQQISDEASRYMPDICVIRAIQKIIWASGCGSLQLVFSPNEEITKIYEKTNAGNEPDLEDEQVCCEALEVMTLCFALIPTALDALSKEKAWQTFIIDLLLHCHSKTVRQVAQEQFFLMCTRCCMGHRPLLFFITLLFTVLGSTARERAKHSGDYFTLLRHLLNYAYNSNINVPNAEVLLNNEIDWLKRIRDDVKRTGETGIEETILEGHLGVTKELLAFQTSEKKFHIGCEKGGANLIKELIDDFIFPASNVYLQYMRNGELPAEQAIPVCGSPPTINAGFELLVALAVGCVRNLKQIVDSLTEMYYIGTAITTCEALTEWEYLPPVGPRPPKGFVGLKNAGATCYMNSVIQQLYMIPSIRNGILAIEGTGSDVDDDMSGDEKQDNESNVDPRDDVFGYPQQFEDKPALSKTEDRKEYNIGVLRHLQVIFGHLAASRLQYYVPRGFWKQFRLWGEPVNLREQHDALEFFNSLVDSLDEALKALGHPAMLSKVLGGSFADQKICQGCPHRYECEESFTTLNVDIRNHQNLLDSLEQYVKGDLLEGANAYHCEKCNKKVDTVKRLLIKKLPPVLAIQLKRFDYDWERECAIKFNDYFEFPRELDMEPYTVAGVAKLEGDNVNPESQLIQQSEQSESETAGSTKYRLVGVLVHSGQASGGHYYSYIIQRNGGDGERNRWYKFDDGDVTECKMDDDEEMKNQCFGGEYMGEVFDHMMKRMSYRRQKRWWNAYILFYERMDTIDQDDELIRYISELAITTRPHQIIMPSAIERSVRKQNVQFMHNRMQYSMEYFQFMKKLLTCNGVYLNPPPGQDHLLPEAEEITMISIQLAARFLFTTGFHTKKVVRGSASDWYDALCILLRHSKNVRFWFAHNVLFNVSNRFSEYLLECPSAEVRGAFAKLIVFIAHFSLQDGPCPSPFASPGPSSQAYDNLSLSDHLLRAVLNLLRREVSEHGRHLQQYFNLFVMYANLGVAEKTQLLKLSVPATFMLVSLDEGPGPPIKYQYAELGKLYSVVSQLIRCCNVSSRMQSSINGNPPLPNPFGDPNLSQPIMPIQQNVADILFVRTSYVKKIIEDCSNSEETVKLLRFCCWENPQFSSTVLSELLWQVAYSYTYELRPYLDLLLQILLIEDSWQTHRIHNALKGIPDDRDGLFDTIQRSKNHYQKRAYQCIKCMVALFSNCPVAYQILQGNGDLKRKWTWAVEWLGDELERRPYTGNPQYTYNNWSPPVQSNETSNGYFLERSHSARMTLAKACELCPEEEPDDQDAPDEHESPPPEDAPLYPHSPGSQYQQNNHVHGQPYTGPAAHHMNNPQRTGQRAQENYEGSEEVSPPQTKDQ
Sequence of UniProt P51784 (P51784 whole entry): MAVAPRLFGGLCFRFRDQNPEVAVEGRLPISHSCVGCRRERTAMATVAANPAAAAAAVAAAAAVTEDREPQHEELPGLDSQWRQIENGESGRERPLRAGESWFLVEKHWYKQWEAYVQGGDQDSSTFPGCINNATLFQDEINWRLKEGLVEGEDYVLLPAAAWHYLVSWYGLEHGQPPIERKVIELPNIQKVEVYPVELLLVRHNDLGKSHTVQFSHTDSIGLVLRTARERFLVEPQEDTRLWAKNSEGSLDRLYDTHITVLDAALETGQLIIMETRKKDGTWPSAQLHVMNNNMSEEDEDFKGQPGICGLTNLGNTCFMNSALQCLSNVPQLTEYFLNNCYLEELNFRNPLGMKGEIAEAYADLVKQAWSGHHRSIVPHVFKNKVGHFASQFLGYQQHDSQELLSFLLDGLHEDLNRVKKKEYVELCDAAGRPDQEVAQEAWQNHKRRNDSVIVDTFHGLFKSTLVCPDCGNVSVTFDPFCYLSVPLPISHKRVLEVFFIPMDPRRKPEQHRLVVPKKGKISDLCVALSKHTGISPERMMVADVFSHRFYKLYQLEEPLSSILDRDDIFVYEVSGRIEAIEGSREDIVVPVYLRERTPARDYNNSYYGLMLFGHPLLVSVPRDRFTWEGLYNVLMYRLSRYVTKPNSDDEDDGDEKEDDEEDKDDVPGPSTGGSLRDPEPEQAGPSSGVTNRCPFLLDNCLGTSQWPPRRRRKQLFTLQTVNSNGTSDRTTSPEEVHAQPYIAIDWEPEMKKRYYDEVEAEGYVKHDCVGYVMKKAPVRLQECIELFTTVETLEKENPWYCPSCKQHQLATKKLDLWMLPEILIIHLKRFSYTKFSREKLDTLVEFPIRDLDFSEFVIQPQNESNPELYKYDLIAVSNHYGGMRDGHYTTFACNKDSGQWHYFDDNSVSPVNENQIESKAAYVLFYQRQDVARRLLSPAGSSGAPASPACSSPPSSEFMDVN

CN(C)C(=O)c1ccc(CNC(=O)CCl)cc1
inactive: [1] 0.002 | [2] -0.101 | [3] 0.565 | [4] 0.0173 | [5] -0.167 | [6] -0.516 | [7] -0.0353 | [8] -0.474 | [9] 0.0763
